# This is a sample that favours compounds with a hit; in the whole collection about 2.5% have one here.
# Cruzain inh Det: blocks cruzain activity in presence of Triton detergent; purified cruzain, Z-FR-AMC fluorescence, 0.01% Triton; actives 0.43% (n = 200,000); AID 1478; Potency, µM, inactives show max response, negative = inhibition, most hits filed as inhibitors;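 also: plate controls were neutral wells for no effect and buffer without enzyme for full effect; nearly all actives have a fitted effect of over 40% in size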
# Target sequence (P25779 123-467 limits assumed): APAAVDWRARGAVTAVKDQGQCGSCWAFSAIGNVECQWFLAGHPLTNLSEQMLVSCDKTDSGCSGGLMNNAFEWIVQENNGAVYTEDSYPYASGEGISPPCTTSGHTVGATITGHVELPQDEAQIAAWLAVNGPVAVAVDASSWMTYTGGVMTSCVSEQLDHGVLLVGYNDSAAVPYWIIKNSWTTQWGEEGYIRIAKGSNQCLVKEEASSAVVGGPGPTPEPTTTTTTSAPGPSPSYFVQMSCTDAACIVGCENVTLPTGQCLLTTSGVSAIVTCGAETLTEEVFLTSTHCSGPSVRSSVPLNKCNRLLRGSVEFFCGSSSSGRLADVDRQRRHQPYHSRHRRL
#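 Cysteine protease activity tested under reducing, mildly acidic conditions (100 mM sodium acetate pH 5.5, 5 mM DTT) plus 0.01% Triton X-100. Cruzain 1.5 nM; substrate Z-FR-AMC 2 uM; 15 min compound preincubation at room temperature.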
# Cruzain inh noDet: blocks cruzain activity in detergent-free assay; P25779; purified cruzain, Z-FR-AMC fluorescence, no detergent; Potency, µM, inactives show max response, negative = inhibition, actives largely listed as inhibitors; actives 2.3% (n = 200,000);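 also: plate controls were enzyme without inhibitor for no effect and buffer without enzyme for full effect; nearly all actives have a fitted effect of over 40% in size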
#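 Detergent-free condition (0.00005% Triton X-100) in acetate buffer pH 5.5 with DTT. 1.5 nM enzyme and compound were pre-mixed 15 min, then 2 uM Z-FR-AMC substrate added; reaction progress from fluorescence change between first and third reads (60 s).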
# Starred values were filed as active, the others as inactive; u = inconclusive. Calls follow the shape of the dose curve; as a rule, active = well fitted curve in the direction sought with a large enough effect; inconclusive = small, poorly fitted or top-dose-only effect, or another doubt; inactive = no such curve, though single readings can be large; an effect the other way counts as inactive or inconclusive. Potency is read from the fitted curve at half-maximal effect.
SMILES,Cruzain inh Det,Cruzain inh noDet
CCOc1ccc(S(=O)(=O)c2cn(Cc3cc(C)ccc3C)c3ccc(OCC)cc3c2=O)cc1,-4%,16µM*
CCOc1cccc(-c2nc3ccccc3c(=O)o2)c1,-4%,0%
COc1ccc(N(C(=O)c2ccccc2F)S(=O)(=O)c2ccc3c(c2)n(C)c(=O)n3C)cc1,0%,12%
CCOc1ccc(OCC)c(NC(=O)c2csc3c2CCCC3)c1,1%,0%
O=C1CCCC(=O)N1c1ccc(Oc2ccc(Cl)cc2)cc1,-4%,-1%
NC(=S)NNC(=O)Nc1ccc(Cl)c(Cl)c1,3.2µM*,2µM*
COc1cccc(-n2c(SCc3cc(=O)oc4cc(O)c(O)cc34)nc3ccccc3c2=O)c1,-15%,25µM*
O=C(N/N=C/c1ccncc1)c1cccc(NC(=O)c2ccc(Cl)cc2)c1,28µM*,-13%
O=C(O)CNC(=O)c1ccccc1O,2%,3%
CCOc1ccc(NC(=O)CC2Nc3cccc4cccc(c34)NC2=O)cc1 (centres undefined),-10%,-11%
CC(C)c1ccc(/C=C/C(=O)Nc2nc3ccc([N+](=O)[O-])cc3s2)cc1,4%,4µM*
Cc1ccccc1OCC(=O)Nc1ccc(N2CCN(S(C)(=O)=O)CC2)cc1,8%,u
CC1CCN(S(=O)(=O)c2ccc3c(c2)N(CC(=O)NCC(C)c2ccccc2)C(=O)CO3)CC1 (centres undefined),-4%,2%
Cc1ccc(C)c(N2CCN(S(=O)(=O)c3ccc4[nH]c(=O)c(=O)[nH]c4c3)CC2)c1,-2%,19%
COc1ccc(-c2csc(-c3c(N)c(C(=O)c4ccccc4)n4ccccc34)n2)cc1,2%,u
C=CCn1c(O)c(N=NC(=O)OC(C)(C)C)c2ccccc21,-3%,3%
CC(=O)c1ccc(NS(=O)(=O)c2ccc(C)cc2)cc1,1%,6%
O=C1CN(C(=O)c2ccc(S(=O)(=O)N3CCCC3)cc2)C(c2ccccc2)c2cc(Cl)ccc2N1 (centres undefined),-5%,5%
Cc1ccc(CSc2nnc([C@@H](N)C(C)C)o2)cc1,-1%,1%
COc1ccccc1NC(=O)c1sc2nc(N3CCOCC3)c3c(c2c1N)CC(C)(C)OC3,0%,10%
COc1ccc(OC)c(NC(=O)c2ccc3nc(C(C)C)oc3c2)c1,-4%,-1%
Cc1ccc(CNC(=O)/C=C/c2ccccc2Cl)cc1,0%,-2%
CCC(C)NC(=O)CSc1ccc(Cl)cc1 (centres undefined),-1%,-10%
Cc1ccc(N2CC(NC(=O)C3CCCCC3)CC2=O)cc1 (centres undefined),-1%,-6%
COc1cc(/C=N/NC(N)=O)cc(Br)c1OCc1ccc(C)cc1,6%,u
SMILES,Cruzain inh Det,Cruzain inh noDet
Cc1ccccc1Cn1cc(S(=O)(=O)CC(=O)Nc2nccs2)c2ccccc21,-7%,16µM*
COC(=O)c1ccc(NC(=O)C(=O)NCCc2csc(-c3ccc(F)cc3)n2)cc1,2%,u
Nc1ccc(-c2nc3ccc(-c4nc5ccc(N)cc5[nH]4)cc3[nH]2)cc1,14µM*,25µM*
O=C(COc1ccc(/C=N/NC(=O)c2ccccc2)cc1)Nc1ccc([N+](=O)[O-])cc1,2%,13µM*
Cc1ccc(-n2c(O)c(C=Nc3ccc4c(c3)OCO4)c3ccccc3c2=O)cc1C,-1%,10µM*
CN1CCN(C2=C(Cl)C(=O)N(c3cccc(Cl)c3)C2=O)CC1,-26%,u
O=Cc1c(Sc2ccccc2)nc2ccccn2c1=O,-10%,1%
Cc1ccc(N2C(=O)C3C(C(=O)c4ccccc4)=NN(c4ccccc4)C3C2=O)cc1 (centres undefined),-7%,16µM*
Cc1ccc(S(=O)(=O)CC(=O)N2CCN(c3nc4c(F)cccc4s3)CC2)cc1,-5%,12%
Cc1ccc(S(=O)(=O)c2nc(-c3ccco3)oc2SCc2ccc(F)cc2)cc1,-21%,1%
CCCC(=O)Nc1nnc(S(=O)(=O)N(C)Cc2ccc(Cl)cc2)s1,-1%,-5%
Nc1ccc(-c2ccc(Nc3cc(S(=O)(=O)O)c(N)c4c3C(=O)c3ccccc3C4=O)cc2)c(S(=O)(=O)O)c1,3%,-1%
Cc1sc(NC(=O)c2ccc(OCC(C)C)cc2)c(C(N)=O)c1-c1ccc(Cl)cc1Cl,u,10µM*
Cc1ccc2oc(-c3ccc(NC(=O)c4oc5ccc(Cl)cc5c4C)cc3)nc2c1,-2%,0%
CCOP(=O)(OCC)c1nc(-c2ccc(C)cc2)oc1NCc1ccccc1,-10%,u
COc1cc(OC)c(OC)cc1/C=C/C(=O)c1ccc(NS(=O)(=O)c2ccc(C)cc2)cc1,-4%,20µM*
COc1ccc(-c2csc(-c3c(N)c(C(=O)c4ccccc4)n4ccccc34)n2)cc1OC,-3%,-12%
